Source: PubChem BioAssay (NCATS)
Results filed as inconclusive are left out. A number with no mark means an inactive call. Active and inactive are the calls of the source. Calls come from the whole dose curve; as a rule, active = well fitted cell-killing curve with a large enough effect; inconclusive = small, poorly fitted or top-dose-only effect, or effect the other way; inactive = no such curve, though single readings can be large or run the other way.

assay: Quantitative High-Throughput drug screen in 47 multiple myeloma cell lines against the NCATS MIPE library collection: H1112_PLB cell viability assay (AID 1918967; note: nearly all actives have a fitted effect of over 30% in size); conditions: H1112 myeloma cells viability, ATP luminescence, 48 h; series mostly up to 45.8 µM; viability: at the top concentration
From the text: PI: Beverly A. Mock Ph.D.
Laboratory of Cancer Biology and Genetics,
Center for Cancer Research, National Cancer Institute,
National Institute of Health, Bethesda, Maryland
Drug resistance and disease progression are common in multiple myeloma (MM) patients, underscoring the need for new therapeutic combinations. […] We hypothesized that effective combinations would reduce MYC expression and enhance p16 activity. […] These preclinical data identify potentially useful drug combinations for evaluation in drug-resistant MM and reveal potential mechanisms of combined drug sensitivity.
Described herein is the primary MIPE qHTS used to cherrypick compounds. Validated compounds were then further tested for potential synergistic activiy.
[1] Peat TJ, Gaikwad SM, Dubois W, Gyabaah-Kessie N, Zhang S, Gorjifard S, Phyo Z, Andres M, Hughitt VK, Simpson RM, Miller MA, Girvin AT, Taylor A, Williams D, D'Antonio N, Zhang Y, Rajagopalan A, Flietner E, Wilson K, Zhang X, Shinn P, Klumpp-Thomas C, McKnight C, Itkin Z, Chen L, Kazandijian D, Zhang J, Michalowski AM, Simmons JK, Keats J, Thomas CJ, Mock BA. Drug combinations identified by high-throughput screening promote cell cycle transition and upregulate Smad pathways in myeloma. Cancer Lett. 2023 Aug 1;568:216284. doi: 10.1016/j.canlet.2023.216284. Epub 2023 Jun 24. PMID: 37356470; PMCID: PMC10408729.
SEQUENCE No. (e.g., 1, 2, 3, etc.); […] (e.g., Cells, Incubation, Reagent, etc.); VALUE and DESCRIPTION.
1; Cells; 5 uL; white, solid bottom 1536-well Greiner assay plate.
2; Compounds; 23 nL; Kalypsis pin tool (Wako USA) equipped with a 1536-well pin head to transfer to the assay plates.
3; Incubation; 48 hours; 37C incubation.
4; Reagent;5uL; CellTiter Glo (Promega).
5; Detector; 425V; Luminescence; Viewlux PerkinElmer.
NOTES (numbers refer to Sequence numbers above)
1. The cell-based screening methods employed in this study were like those previously published. Briefly, the corresponding myeloma cell lines were screened in 1,536-well plates with 500 cells, 5-uL per well for inhibition of cell viability (assessed by measuring ATP levels with CellTiterGlo).
2. NCATS MIPE 4.0 library of approved and investigational drugs were added using the Kalypsis pin tool. Wells treated with DMSO only for 100% viability and media only wells for 0% viability were used as controls.
3. The assay plates were covered and incubated for 48 hours in a 37C, 5% CO2 incubator with controlled humidity.
4. After 48 hours, CellTilter-GloTM luminescent substrate mix (Promega) reagent was added to the assay plate and plates we incubated for 5 min at room temperature.
5. Signal was measured as median relative luminescence units on a ViewLux (PerkinElmer) multiplate reader.
[1] Heske CM, Davis MI, Baumgart JT, Wilson K, Gormally MV, Chen L, Zhang X, Ceribelli M, Duveau DY, Guha R, Ferrer M, Arnaldez FI, Ji J, Tran HL, Zhang Y, Mendoza A, Helman LJ, Thomas CJ. Matrix Screen Identifies Synergistic Combination of PARP Inhibitors and Nicotinamide Phosphoribosyltransferase (NAMPT) Inhibitors in Ewing Sarcoma. Clin Cancer Res. 2017 Dec 1;23(23):7301-7311. doi: 10.1158/1078-0432.CCR-17-1121. Epub 2017 Sep 12. PMID: 28899971; PMCID: PMC6636827.
Potency is the fitted concentration of half-maximal effect.

SMILES | viability | Potency
CN(C)c1nc(N(C)C)nc(N(C)C)n1 | 90.5% | –
CCC1(C)CC(=O)NC1=O (stereo not given) | 112% | –
CC(C)(C)C(=O)Oc1ccc(S(=O)(=O)Nc2ccccc2C(=O)NCC(=O)O)cc1 | – | 18.7 µM (active)
CC(C(=O)O)c1cccc(C(=O)c2ccccc2)c1 (stereo not given) | – | 18.7 µM (active)
Nc1c2c(nc3ccccc13)CCCC2 | 99.2% | –
CN(C)C(=N)N=C(N)N | 115% | –
O=C(c1ccc(F)cc1)C1CCN(CCn2c(=O)[nH]c3ccccc3c2=O)CC1 | 113% | –
O=c1c(-c2ccc(O)cc2)coc2cc(O)cc(O)c12 | 104% | –
CCOC(=O)Nc1ccc(NCc2ccc(F)cc2)nc1N | 95.5% | –
CNCCCC12CCC(c3ccccc31)c1ccccc12 | – | 26.4 µM (active)
CC1COc2c(N3CCN(C)CC3)c(F)cc3c(=O)c(C(=O)O)cn1c23 (stereo not given) | 121% | –
NC(CO)C(=O)NNCc1ccc(O)c(O)c1O (stereo not given) | 87.1% | –
O=c1[nH]cc(F)c(=O)[nH]1 | 90.3% | –
Cn1ccc2cc3c(cc21)CCN3C(=O)Nc1cccnc1 | – | 20.9 µM (active)
COc1cc2nc(N3CCN(C(=O)c4ccco4)CC3)nc(N)c2cc1OC | – | 16.6 µM (active)
O=C(C1CCCCC1)N1CC(=O)N2CCc3ccccc3C2C1 (stereo not given) | 126% | –
COc1ccc(C2CNC(=O)C2)cc1OC1CCCC1 (stereo not given) | 121% | –
CN1CCC(=C2c3ccccc3CC(=O)c3sccc32)CC1 | – | 6.62 µM (active)
CN(C)CCCN1c2ccccc2CCc2ccc(Cl)cc21 | – | 0.833 µM (active)
O=C1N(c2ccccc2)c2ccccc2C1(Cc1ccncc1)Cc1ccncc1 | 107% | –

SMILES | viability | Potency
NC(=O)NO | – | 2.96 µM (active)
O=C(CCCN1CCC(O)(c2ccc(Cl)cc2)CC1)c1ccc(F)cc1 | 85.8% | –
CC(C)(Oc1ccc(C2CC2(Cl)Cl)cc1)C(=O)O (stereo not given) | 120% [at 92.2 µM] | –
Cc1ccccc1N1C(=O)c2cc(S(N)(=O)=O)c(Cl)cc2NC1C (stereo not given) | 98.8% | –
Cn1c(=O)c2[nH]cnc2n(C)c1=O | 111% | –
CC1(C)O[C@H]2CC(=O)OC[C@]23[C@H]2CC[C@@]4(C)[C@H](c5ccoc5)OC(=O)[C@H]5O[C@]54[C@]2(C)C(=O)C[C@@H]13 | 106% | –
CC1(CN2CCC(n3c(=O)[nH]c4ccccc43)CC2)OCc2ccccc2-n2cccc21 (stereo not given) | – | 8.33 µM (active)
NCCc1cnc[nH]1 | 120% | –
COc1nc(C)nc(Cl)c1NC1=NCCN1 | – | 7.43 µM (active)
CC(C)Cc1ccc(C(C)C(=O)O)cc1 (stereo not given) | 98.7% [at 23.2 µM] | –
CC#C[C@]1(O)CC[C@H]2[C@@H]3CCC4=CC(=O)CCC4=C3[C@@H](c3ccc(N(C)C)cc3)C[C@@]21C | – | 0.743 µM (active)
COc1ccc2[nH]cc(CCNC(C)=O)c2c1 | 112% | –
COc1ccccc1OCC(O)CN1CCN(CC(=O)Nc2c(C)cccc2C)CC1 (stereo not given) | 130% | –
CCCNCC(O)COc1ccccc1C(=O)CCc1ccccc1 (stereo not given) | 85.4% | –
CCC1(c2ccccc2)C(=O)NCNC1=O | – | 2.96 µM (active)
Cc1cn([C@H]2C=C[C@@H](CO)O2)c(=O)[nH]c1=O | 103% [at 92.2 µM] | –
COc1ccccc1OCCNCC(O)COc1cccc2[nH]c3ccccc3c12 (stereo not given) | – | 16.6 µM (active)
CC(C)NCC(O)c1ccc(O)c(O)c1 (stereo not given) | 114% | –
Clc1ccccc1C(c1ccccc1)(c1ccccc1)n1ccnc1 | – | 14.8 µM (active)
CN(Cc1cnc2nc(N)nc(N)c2n1)c1ccc(C(=O)N[C@@H](CCC(=O)O)C(=O)O)cc1 | – | 0.0662 µM (active)
